About 45 (2%) of roughly 2,000 compounds were called active. The sample holds actives, similar compounds and a random draw of the others, so the mix is not that of the screen. A number with no mark means an inactive call.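 Rule for the calls: active = inhibition above the mean of all tested compounds plus 3 SD (cut at about 49% in these data); inactive = the rest.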

The target of this assay is Perilipin-5 (Homo sapiens) + 1-acylglycerol-3-phosphate O-acyltransferase ABHD5 (Homo sapiens) (UniProt Q00G26+Q8WTS1). The assay is described as follows: ABHD5-PLIN5 interaction inhibitors, pilot screen, cell lysate, split luciferase complementation, luminescence, NIH validation set (AID 493035).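 Note: 0% = DMSO only wells while the 100% control is not stated.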 The settings on record: split G. princeps luciferase complementation, lysates, 4 h; at 7.9 µM, stronger effect = higher value.
Chain of Perilipin-5 (Homo sapiens) + 1-acylglycerol-3-phosphate O-acyltransferase ABHD5 (Homo sapiens) (Q00G26 whole entry, looked up): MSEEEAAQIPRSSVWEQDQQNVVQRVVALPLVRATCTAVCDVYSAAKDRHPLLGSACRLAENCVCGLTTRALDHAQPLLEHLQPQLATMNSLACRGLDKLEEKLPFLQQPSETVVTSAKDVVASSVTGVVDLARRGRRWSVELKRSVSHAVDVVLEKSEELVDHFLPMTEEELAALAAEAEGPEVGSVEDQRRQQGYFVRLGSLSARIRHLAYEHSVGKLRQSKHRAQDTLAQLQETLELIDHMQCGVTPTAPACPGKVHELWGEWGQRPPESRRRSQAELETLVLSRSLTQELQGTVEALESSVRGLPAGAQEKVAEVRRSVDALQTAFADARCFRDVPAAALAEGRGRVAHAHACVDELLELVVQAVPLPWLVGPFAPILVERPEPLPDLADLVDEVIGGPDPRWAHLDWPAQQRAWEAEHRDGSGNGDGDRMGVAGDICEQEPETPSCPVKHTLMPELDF
Chain of Perilipin-5 (Homo sapiens) + 1-acylglycerol-3-phosphate O-acyltransferase ABHD5 (Homo sapiens) (Q8WTS1 whole entry, looked up): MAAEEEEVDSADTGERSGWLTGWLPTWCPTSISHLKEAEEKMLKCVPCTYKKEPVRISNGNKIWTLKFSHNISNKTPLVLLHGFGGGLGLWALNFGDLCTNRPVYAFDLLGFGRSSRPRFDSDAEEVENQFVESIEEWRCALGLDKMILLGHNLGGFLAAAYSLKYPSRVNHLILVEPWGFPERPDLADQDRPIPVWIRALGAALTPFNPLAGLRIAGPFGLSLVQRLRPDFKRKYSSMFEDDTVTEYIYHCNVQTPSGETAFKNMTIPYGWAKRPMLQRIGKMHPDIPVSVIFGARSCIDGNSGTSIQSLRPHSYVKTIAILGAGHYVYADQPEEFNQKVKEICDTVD
For the compound `CC(C)CN1CCN(Cc2ccc(C#CC(C)(C)O)cc2)CC1CCO` (configuration not stated), the inhibition was 1.45%.
On to `O=C(O)c1cc(-c2ccccc2)nc2ccccc12`, for which the inhibition was -2.12%.
Consider `O=C1CCCCCN1Cc1ccccc1`, for which the inhibition is 9.82%.
Next, `O=C(/C=C/c1ccccc1)/C=C/c1ccccc1`: 92.3% (active); `CC(C)(C)N1NC2(CCCCC2)NC1=S`: 6.12%.
On to `COc1cccc(OCC(O)CO)c1` (configuration not stated), for which the inhibition is -6.51%.
Next, `CCc1oc2ccccc2c1C(=O)c1cc(Br)c(O)c(Br)c1`: 50.7% (active).
Next, `CNc1nc(N(C)C)nc(N(C)C)n1`: -0.61%.
As for `COc1ccccc1C(O)c1nccn1C` (configuration not stated), the inhibition was -0.96%.
With `CC(C)=CC/C=C1\CCC(C(=O)O)C(C(=O)O)C1` (configuration not stated), the inhibition is 1.14%.
Turning to `O=C1CCCN1C(=O)CCC(=O)N1CCCC1=O`, the inhibition was 4.49%.
The value for `COc1ccc2c(c1)C=CC1(O2)N(CCO)c2ccccc2C1(C)C` (configuration not stated) was 50.9% (active); that for `Cc1ccc(S(=O)(=O)N2CCC(C(=O)N[C@@H](C)C(=O)NC3CCS(=O)(=O)C3)CC2)cc1` (some centres not stated) was -6.13%.
Take `CCn1c2ccccc2c2cc(CC(N)=O)ccc21`: the inhibition was -7.62%.
The value for `CC12CCC(C(=O)N3CCCCC3)([C@H](Br)C1=O)C2(C)C` (some centres not stated) was -4.77%; that for `COc1ccccc1C(=O)Nc1cc2cc(Br)ccc2oc1=O` was -7.35%; that for `O=C(Nc1ncc2c(n1)CC(c1ccco1)CC2=O)c1ccco1` (configuration not stated) was 0.31%.
On to `COc1ccc2cc[nH]c2c1`, for which the inhibition was 5.24%.
Next, `Cc1ccc(S(=O)(=O)Nc2ccc(S(=O)(=O)Nc3cc(C)nc(C)n3)cc2)cc1`: 4.03%; `O=c1c(-c2ccc3c(c2)OCCO3)coc2cc(OC3OC(CO)C(O)C(O)C3O)ccc12` (configuration not stated): -6.25%; `COc1ccc2oc(=O)c(C(=O)N3CCN(c4ccccc4)CC3)cc2c1`: 9.11%.
Next, `O=C(Nc1cccc(C(=O)O)c1)/C(=C\c1ccccc1)NC(=O)c1ccccc1`: -2.05%.
The value for `O=C1C=CC(=O)C(C2=C3C(=O)N(CCc4ccccc4)CC(=O)N3CCC2)=C1` was 74.5% (active); that for `CCn1cc(CN2N=C(C)CC2c2ccccc2)c(C)n1` (configuration not stated) was 2.34%; that for `Cc1ccccc1OCCSc1nc2ncnc(N)c2[nH]1` was -10.3%.
Regarding `COc1ccc(Cc2noc(CN(C)CCN3CCc4ccccc4C3)n2)cc1OC`, the inhibition was -5.39%.
The value for `Cc1nnc(SCC(=O)N2CCCC(C(=O)c3ccc(Cl)cc3)C2)o1` (configuration not stated) was 0.98%; that for `COc1ccc(C(=O)Nc2ccccc2C(=O)NCCCn2ccnc2)cc1` was -6.29%.
Take `COc1c(C=O)c(CCN(C)C(=O)c2ccc(F)cc2)cc2c1OCO2`: the inhibition is 3.02%.
Next, `COc1ccc(/C=C\C(=O)c2c(O)ccc3c(C)cc(=O)oc23)cc1OC`: 59.1% (active); `CCc1cc(=O)oc2cc3occ(-c4ccc(OC)c(F)c4)c3cc12`: 14.2%.
With `Cc1ccc(S(=O)(=O)N[C@@H](Cc2ccccc2)C(=O)CCl)cc1`, the inhibition was 84.4% (active).
For `O=C(/C=C/c1ccco1)N1CCN(c2ccccc2)CC1`, the inhibition is 2.96%.
On to `CC1(C)CC(NC(=O)C23CCC(C)(C(=O)C2=O)C3(C)C)CC(C)(C)N1` (configuration not stated), for which the inhibition was -7.41%.
Next, `CCNC(=O)C12CCC(C)(C(=O)O1)C2(C)C` (configuration not stated): -5.33%; `N/C(=N\OC(=O)CCCOc1ccc(Cl)cc1Cl)c1ccccn1`: -4.4%; `O=C(NCc1ccc(N2CCCC2=O)cc1)c1ccc(F)cc1`: 7.2%.
For the compound `COc1ccc(C(=O)/C=C/c2ccc(OC(=O)c3cc(OC)c(OC)c(OC)c3)cc2)cc1`, the inhibition was 40.8%.
As for `O=C(COc1ccc2c(-c3ccccc3)cc(=O)oc2c1)NCc1cccs1`, the inhibition is 9.91%.
On to `COc1ccc(-c2nnc(-c3cc4c(ccc5ccccc54)oc3=O)o2)cc1`, for which the inhibition is 5.2%.
As for `CSCCC(NC(=O)/C(=C/c1ccc2c(c1)OCO2)NC(=O)c1cccc([N+](=O)[O-])c1)C(=O)O` (configuration not stated), the inhibition was 5.37%.
The value for `O=C(O)CCn1c(=S)n(CCC(=O)O)c2ccccc21` was 8.91%.
Next, `COc1ccccc1C(CCN(Cc1ccccc1)C(C)=O)c1ccco1` (configuration not stated): 7.01%; `CC(=O)OCC1OC(n2ccc(=O)[nH]c2=O)C(O)C1O` (configuration not stated): -2.69%; `c1cc(-c2ccncc2)ccn1`: -3.86%.
The value for `CCOC(=O)C(=Cc1ccccc1OC)C(=O)OCC` was 47.9% (active); that for `Nc1cccc(C(=O)O)c1` was -4.68%; that for `COc1ccc(NC(=O)CC2C(=O)N(C)C(=S)N2Cc2ccncc2)cc1` (configuration not stated) was -3.37%.
On to `CCc1ccc(/C=C2\Oc3cc(OC(=O)N4CCOCC4)ccc3C2=O)cc1`, for which the inhibition is 17.7%.
Next, `COc1ccc(O)c(C2=Nc3ccccc3N=C(c3ccccc3)C2)c1`: -11.4%.
The value for `COc1ccc(-c2c3c(=O)n(C)c(=O)n(C)c3cn2C2CCCCC2)cc1` was 7.04%; that for `CN(C)CCCN1c2ccccc2Sc2ccccc21` was -13%; that for `O=C(/C=C/c1ccc2c(c1)OCO2)c1ccccn1` was 55.7% (active).
For `CC(CCc1ccccc1)NC(=O)/C=C/c1ccccc1` (configuration not stated), the inhibition is 0.97%.
Turning to `COc1ccc2nc(C)cc(Nc3ccccc3O)c2c1`, the inhibition is -5.57%.
For `Cc1ccc2c(c1)C(O)(CC(=O)/C=C/C=C/c1ccccc1)C(=O)N2` (configuration not stated), the inhibition is 24.3%.
Turning to `CC1(C)c2ccccc2N2CC(=O)N(CC(N)=O)C21C` (configuration not stated), the inhibition was 4.9%.
The value for `CS(=O)(=O)Oc1ccc2c(c1)O/C(=C\C=C\c1ccccc1)C2=O` was 53.5% (active); that for `O=C(c1cccnc1)N1N=C(C2CC2)CC1(O)C(F)(F)F` (configuration not stated) was 2.77%.
Next, `O=C(O)CCSCCC(=O)O`: 2.26%; `COc1cc2c3c(c1)C(C)CC(C)(C)N3C(=O)C2=O` (configuration not stated): 3.84%; `CC(C)[C@H](NC(=O)[C@@H]1CSCN1C(=O)OC(C)(C)C)C(=O)NCC1CCC(C(=O)O)CC1` (some centres not stated): -18.6%.

Broadly, the inhibition is the relative decrease from the control value, in per cent.

For the origin of these results see PubChem BioAssay AID493035 (The Scripps Research Institute Molecular Screening Center, 2011).
